Measurements taken from PubChem BioAssay.
Where “and” joins values, the source holds several entries; their conditions need not be identical. Equal values may be shown once. A structure can be active in one record and inactive in another. Calls of active or inactive are those of the source. Unless noted, no rule for the calls is given here.

Legend:
[1] = HepG2 liver cancer cell viability effects, profiling panel, resazurin fluorescence, 24 h, PK04 Diversity Set (AID 1172); conditions: higher = more signal; also: test concentration not given here
[2] = basal S. cerevisiae growth modulation, no modifier, primary screen, OD600, strain BY4716, 24 h, basal condition (AID 1173); conditions: OD600, 24 h, higher = more signal, called active from +8 up or from −8 down
[3] = MM1S myeloma cell viability, profiling panel, resazurin fluorescence, basal, 24 h, PK04 Diversity Set (AID 1174); conditions: higher = more signal, called active from +8 up or from −8 down;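 also: MM1S multiple myeloma cell line; test concentration not given here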
[4] = molecular target: Dihydroorotate dehydrogenase (quinone), mitochondrial (Plasmodium falciparum (isolate 3D7)) (UniProt Q08210); experiment: PfDHODH enzyme inhibitors, primary screen, biochemical, C-terminal His tag, absorbance 600 nm (AID 1175); conditions: DCIP absorbance 600 nm, higher = more signal, called active from +8 up or from −8 down;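 also: recombinant parasite enzyme with a five histidine tag at its C terminus; test concentration not given here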
Dihydroorotate dehydrogenase (quinone), mitochondrial (Plasmodium falciparum (isolate 3D7)), sequence (Q08210 whole entry, looked up): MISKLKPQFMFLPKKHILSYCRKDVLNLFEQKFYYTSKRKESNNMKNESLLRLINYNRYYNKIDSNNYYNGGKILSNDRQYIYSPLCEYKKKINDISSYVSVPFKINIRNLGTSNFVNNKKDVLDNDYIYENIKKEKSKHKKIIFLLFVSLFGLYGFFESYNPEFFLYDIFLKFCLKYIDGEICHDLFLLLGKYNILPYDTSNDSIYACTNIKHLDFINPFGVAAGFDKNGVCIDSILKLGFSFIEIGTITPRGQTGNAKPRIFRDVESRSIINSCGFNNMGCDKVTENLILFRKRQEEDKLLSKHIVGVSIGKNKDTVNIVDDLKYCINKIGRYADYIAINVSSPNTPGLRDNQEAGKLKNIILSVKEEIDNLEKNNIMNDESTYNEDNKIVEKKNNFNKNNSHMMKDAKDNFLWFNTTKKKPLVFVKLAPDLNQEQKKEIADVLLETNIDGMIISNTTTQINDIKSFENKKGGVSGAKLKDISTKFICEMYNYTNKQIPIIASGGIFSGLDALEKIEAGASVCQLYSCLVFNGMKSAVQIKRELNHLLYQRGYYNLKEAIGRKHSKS

[5] = P. aeruginosa biofilm formation inhibitors, primary screen, strain PAO1, LB-PBS medium, absorbance 600 nm (AID 1176); also: test concentration not given here; conditions: P. aeruginosa PAO1 growth/biofilm, A600, 12 h; higher = more signal
[6] = S. cerevisiae RM11-1a growth modifiers, primary screen, strain RM11-1a, OD600, basal, 24 h (AID 1177); conditions: OD600, 24 h, higher = more signal, called active from +8 up or from −8 down;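 also: cultures grown under basal conditions with no added stressor; test concentration not given here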
[7] = E. coli acrAB mutant growth effects, primary screen, E. coli filamentation inducers, strain DRC39, OD650, 24 h (AID 1178); conditions: higher = more signal, called active from +8 up or from −8 down;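 also: growth measured as culture turbidity by optical density at 650 nm; test concentration not given here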
[8] = E. coli acrAB mutant growth effects, primary screen, E. coli filamentation inducers, strain DRC39, OD650, 48 h (AID 1179);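 also: screen aims at cell division blockers that make cells filament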; conditions: E. coli DRC39 delta-acrAB growth, higher = more signal, called active from +8 up or from −8 down
[9] = RPMI8226 myeloma cell viability, profiling panel, resazurin fluorescence, basal, 24 h, PK04 Diversity Set (AID 1180); conditions: higher = more signal;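 also: RPMI8826 multiple myeloma cell line at 5000 cells per well; test concentration not given here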
[10] = molecular target: E3 ubiquitin-protein ligase XIAP (Homo sapiens) (UniProt P98170); experiment: XIAP binders, primary screen, biophysical, small-molecule microarray, fluorescence 635 nm (AID 1181); conditions: small-molecule microarray binding, higher = more signal;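 also: score merges 667 nm emission and signal to noise over triplicate slides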
E3 ubiquitin-protein ligase XIAP (Homo sapiens), sequence (P98170 whole entry, looked up): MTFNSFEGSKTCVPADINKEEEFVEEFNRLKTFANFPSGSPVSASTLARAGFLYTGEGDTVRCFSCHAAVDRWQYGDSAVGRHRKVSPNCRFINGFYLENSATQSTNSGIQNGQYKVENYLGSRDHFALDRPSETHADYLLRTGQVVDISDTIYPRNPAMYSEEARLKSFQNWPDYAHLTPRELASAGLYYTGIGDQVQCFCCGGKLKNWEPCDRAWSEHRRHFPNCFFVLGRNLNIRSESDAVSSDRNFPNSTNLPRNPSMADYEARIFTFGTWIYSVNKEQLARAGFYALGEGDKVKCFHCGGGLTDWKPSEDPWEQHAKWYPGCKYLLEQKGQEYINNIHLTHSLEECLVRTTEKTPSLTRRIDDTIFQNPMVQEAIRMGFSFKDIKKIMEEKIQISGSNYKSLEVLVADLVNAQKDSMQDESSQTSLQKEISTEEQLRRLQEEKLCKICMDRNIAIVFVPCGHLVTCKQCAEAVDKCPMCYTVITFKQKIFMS

SMILES | z-score [1] | z-score [2] | z-score [3] | composite z-score [4] | z-score [5] | z-score [6] | z-score [7] | z-score [8] | z-score [9] | composite z-score [10]
C[C@@H]1CC[C@H]2C(=O)O[C@H](CN=[N+]=[N-])CN2[C@H]1c1ccc(Br)cc1 | -0.528 and 0.231 | -3.44 (inactive) and -4.5 (inactive) | -0.586 (inactive) and 0.637 (inactive) | 0.41 (inactive) and 0.841 (inactive) | 1.39 (inactive) and -0.0204 (inactive) | -0.505 (inactive) and 1.67 (inactive) | -0.686 (inactive) and -0.801 (inactive) | -0.633 (inactive) and -1.31 (inactive) | -1.38 and 0.417 | 0.0871 and 0.277
CC(C)CCN1CCc2nc(-c3ccccc3)c3c(c2C1)CO[C@@H](C)C3 | -0.123 | -1.08 (inactive) | -0.0881 (inactive) | -0.363 (inactive) | -0.188 (inactive) | 0.396 (inactive) | 0.66 (inactive) | 0.0602 (inactive) | 0.129 | 0.201
CC(C)OC(=O)C=C1C[C@@H](c2ccccc2)O[C@@H](c2ccccc2)O1 | 0.0904 and -0.562 | -1.21 (inactive) and -0.385 (inactive) | 0.468 (inactive) and -3.15 (inactive) | -0.125 (inactive) and -1.68 (inactive) | 0.533 (inactive) and 0.394 (inactive) | 0.306 (inactive) and 0.904 (inactive) | -0.65 (inactive) and -0.601 (inactive) | 0.945 (inactive) and 0.907 (inactive) | 1.54 and -2.33 | -0.13 and 0.013
C=CCN(C(=O)C1N(C(C)(C)CO)C(=O)C2C(C(=O)O)C3C=CC21O3)c1ccc(OC)cc1 (stereo not given) | 0.489 and -0.143 | -0.684 (inactive) and 0.362 (inactive) | 1.01 (inactive) and 0.128 (inactive) | 0.2 (inactive) and -2.13 (inactive) | -0.786 (inactive) | 0.643 (inactive) and 1.4 (inactive) | 1.33 (inactive) and 0.347 (inactive) | 1.09 (inactive) and 0.546 (inactive) | 0.592 and -0.39 | -0.0771 and -0.0663
C=CCN(C(=O)C1N(c2c(Cl)cccc2CO)C(=O)C2C(C(=O)O)C3C=CC21O3)c1ccc(OC)cc1 (stereo not given) | -0.48 and 0.737 | -0.566 (inactive) and -0.241 (inactive) | -1.03 (inactive) and 0.874 (inactive) | -0.394 (inactive) and -0.0226 (inactive) | -0.137 (inactive) and -0.428 (inactive) | 0.344 (inactive) and -1.83 (inactive) | -0.237 (inactive) and 1.79 (inactive) | -0.293 (inactive) and 1.93 (inactive) | -0.509 and 1.06 | 0.281 and -0.152
COC(=O)[C@@]1(Cc2ccc(F)cc2)[C@H]2c3cc(C(=O)N4CCCC4)n(Cc4c(CO)[nH]cc(C)c4=O)c3C[C@H]2CN1C(=O)c1ccccc1 | -0.605 and 1.06 | 1.61 (inactive) and 2.35 (inactive) | -1.14 (inactive) and -0.131 (inactive) | 0.0634 (inactive) and 0.524 (inactive) | 1.38 (inactive) and 0.895 (inactive) | 1.33 (inactive) and 1.72 (inactive) | -0.573 (inactive) and -0.476 (inactive) | -0.104 (inactive) and -0.339 (inactive) | -1.14 and -1.39 | 0.221 and 0.0726
CC(C)=NOCc1ccc(-c2cn([C@@H]3COC[C@H]3O)nn2)cc1 | -0.203 | 0.313 (inactive) | 0.0429 (inactive) | -0.478 (inactive) | -0.0691 (inactive) | -0.0292 (inactive) | 0.114 (inactive) | -0.0038 (inactive) | 0.106 | 0.0049
CON(C)C(=O)c1nnc2c3ccccc3n(S(=O)(=O)c3ccc(C)cc3)c2n1 | -0.311 and -0.466 | -0.148 (inactive) and -0.378 (inactive) | -0.125 (inactive) and -0.498 (inactive) | 0.354 (inactive) and -0.588 (inactive) | -0.446 (inactive) and 0.757 (inactive) | -0.469 (inactive) and -0.226 (inactive) | -0.339 (inactive) and 0.046 (inactive) | -0.512 (inactive) and -0.404 (inactive) | -0.691 and -0.232 | -0.146 and 0.687
COC(=O)[C@@]1(Cc2ccccc2)[C@H]2c3cc(C(=O)N(C)C)n(Cc4ccc(C)c(F)c4F)c3C[C@H]2CN1C(=O)c1ccccc1 | -2.95 and -1.72 | -0.265 (inactive) and 0.53 (inactive) | -9.12 (active) and -3.68 (inactive) | -3.37 (inactive) and -0.0662 (inactive) | 3.02 (inactive) and 2.16 (inactive) | 0.526 (inactive) and 0.401 (inactive) | -0.347 (inactive) and -1.25 (inactive) | -0.834 (inactive) and -0.836 (inactive) | -6.06 and -3.79 | 0.188 and 0.122
C=CCN(CCCC)C(=O)C1N(C(C)(C)CO)C(=O)C2C(C(=O)O)C3C=CC21O3 (stereo not given) | 0.043 and 0.688 | 0.709 (inactive) and -0.0821 (inactive) | -0.0251 (inactive) and -0.847 (inactive) | -1.46 (inactive) and 0.0326 (inactive) | 0.385 (inactive) and 0.0126 (inactive) | -0.902 (inactive) and -1.02 (inactive) | 0.378 (inactive) and 0.096 (inactive) | 0.0298 (inactive) and -0.182 (inactive) | -0.131 and -0.803 | -0.162 and -0.195
C=CCN(C(=O)C(c1cccs1)N(C(=O)/C=C\C(=O)O)c1ccc(CCO)cc1)C(C)(C)C (stereo not given) | -0.388 and -0.35 | -2.06 (inactive) and -0.483 (inactive) | 0.448 (inactive) and 0.224 (inactive) | -2.45 (inactive) and -0.818 (inactive) | 0.289 (inactive) and -0.332 (inactive) | -0.0345 (inactive) and -0.122 (inactive) | 0.592 (inactive) and -0.113 (inactive) | 0.864 (inactive) and 0.356 (inactive) | 0.0456 and 0.0755 | -0.232 and -0.145
C=C[C@@H](C)[C@H](O)c1ccc(O)c2ccccc12 | 0.127 and 0.0729 | -8.76 (active) and -8.55 (active) | -0.683 (inactive) and -0.737 (inactive) | -0.94 (inactive) and -0.709 (inactive) | 0.483 (inactive) and 0.79 (inactive) | -0.638 (inactive) and -0.599 (inactive) | 0.479 (inactive) and 0.435 (inactive) | 0.008 (inactive) and 0.189 (inactive) | -0.861 and -0.602 | -0.0893 and 0.0773
C=CCN(CCCC)C(=O)C(c1cccs1)N(C(=O)/C=C\C(=O)O)c1ccc(CCO)cc1 (stereo not given) | -0.289 and -0.837 | -0.561 (inactive) and -0.0853 (inactive) | -0.508 (inactive) and -2.49 (inactive) | -0.133 (inactive) and 0.117 (inactive) | -0.208 (inactive) and -0.469 (inactive) | 0.24 (inactive) and 0.473 (inactive) | 0.596 (inactive) and 0.709 (inactive) | 0.597 (inactive) and 0.915 (inactive) | -0.213 and -0.931 | -0.102 and 0.0641
CCC[C@@H]1C[C@@]1(CCC)[C@@H](NC(=O)c1ccc(-c2ccccc2)cc1)c1cccc(Cl)c1 | 0.791 and 0.395 | 0.0143 (inactive) and 1.49 (inactive) | -0.0393 (inactive) and -0.312 (inactive) | -0.824 (inactive) and 0.499 (inactive) | 1 (inactive) and 0.343 (inactive) | 0.38 (inactive) and 1.47 (inactive) | -0.505 (inactive) and -0.336 (inactive) | -0.61 (inactive) and -0.0929 (inactive) | 0.889 and -0.275 | -0.0305 and 0.0623
COC(=O)CC=C[C@@H](C)[C@@H](CO)NS(=O)(=O)c1ccc(C)cc1 | 0.553 and -0.369 | 0.909 (inactive) and -1.39 (inactive) | 0.0323 (inactive) and -0.548 (inactive) | 0.581 (inactive) and -0.0189 (inactive) | 0.013 (inactive) and 0.204 (inactive) | -0.214 (inactive) and -0.162 (inactive) | -0.0056 (inactive) and 0.413 (inactive) | -0.214 (inactive) and 0.297 (inactive) | 0.519 and -0.314 | -0.275 and 0.0656
C=CCN(Cc1ccccc1)C(=O)C(c1cccs1)N(C(=O)/C=C\C(=O)O)c1c(Cl)cccc1CO (stereo not given) | 0.201 and -0.418 | -0.0348 (inactive) and -0.539 (inactive) | 0.258 (inactive) and -0.385 (inactive) | 0.607 (inactive) and 1.16 (inactive) | 0.165 (inactive) and -0.208 (inactive) | 0.0233 (inactive) and -0.276 (inactive) | 0.759 (inactive) and 0.391 (inactive) | -1.34 (inactive) and 0.456 (inactive) | -0.124 and -1 | -0.0172 and -0.359
C=C(C)C(=O)OC[C@@H]1CN2[C@@H](CC[C@@H](C)[C@@H]2c2ccc(Br)cc2)C(=O)O1 | 0.726 | -3.12 (inactive) | 0.155 (inactive) | 0.187 (inactive) | 0.936 (inactive) | 0.361 (inactive) | 0.513 (inactive) | 0.682 (inactive) | 0.173 | -0.0326
